Shown are actives, neighbours in structure and some others; about 3% of the full set was active somewhere.
GDH-TPI counter-1 – inhibits GDH-TPI coupling enzymes, artifact for Mtb FBA screen. GDH-TPI coupled enzyme counterscreen, NADH absorbance. inhibition, % at 4.8 µM. actives 1.2% (n = 360,000). AID 588335; in the data active means inhibition above about 30%
FBA Mtb inh – inhibits M. tuberculosis FBA enzyme. P9WQA3. purified M. tuberculosis FBA, fluorescence read-out. inhibition, % at 1 µM. actives 2.3% (n = 360,000)
Target sequence (P9WQA3 whole entry, looked up): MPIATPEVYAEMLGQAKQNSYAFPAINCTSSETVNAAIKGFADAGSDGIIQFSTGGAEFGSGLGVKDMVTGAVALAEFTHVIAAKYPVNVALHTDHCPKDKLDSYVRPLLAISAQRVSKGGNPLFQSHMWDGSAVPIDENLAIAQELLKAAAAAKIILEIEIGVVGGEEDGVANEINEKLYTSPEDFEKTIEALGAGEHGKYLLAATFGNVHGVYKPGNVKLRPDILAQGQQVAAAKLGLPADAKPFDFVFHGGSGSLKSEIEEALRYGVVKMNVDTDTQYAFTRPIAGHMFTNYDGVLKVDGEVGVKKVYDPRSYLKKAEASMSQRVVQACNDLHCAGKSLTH
BH1578 lux ind – inducers of Vibrio cholerae quorum light production without autoinducers; activation, % at 18.7 µM; AID 588436; actives 0.16% (n = 350,000); V. cholerae BH1578 lux reporter, luminescence, 6 h; in the data active means activation mostly above about 9.7%, no sharp cut-off
BioA inh – inhibitors of Mycobacterium tuberculosis BioA enzyme | purified M. tuberculosis BioA enzyme, plate reader | inhibition, % at 9.99 µM | actives 0.096% (n = 360,000); in the data active means inhibition above about 40%
Mtb FBA inh conf – confirmation of M. tuberculosis fructose-bisphosphate aldolase inhibitors. purified M. tuberculosis FBA, fluorescence read-out. shares compounds with FBA Mtb inh. inhibition, % at 1 µM. actives 78% (n = 5,600)
GDH-TPI counter-2 – GDH-TPI inhibition counter-screen for FBA inhibitors; shares compounds with FBA Mtb inh; GDH-TPI coupled enzyme counterscreen, fluorescence; inhibition, % at 1 µM; actives 81% (n = 5,600); in the data active means inhibition above about 10%
Each line names hits and unclear results; the compound was inactive in the other large screens (follow-up assays come after a bar, where shown); ! = a repeat was not active. Unless noted, no stated cut-off is given here; in the data, active means inhibition above about 27%; inactive means the rest.

COc1ccc(-c2cn3cccnc3n2)cc1NS(=O)(=O)c1ccccc1	none (no result: BioA inh)
O=C(/C=C/c1ccc(Cl)c(C(F)(F)F)c1)N1CCN(c2ccccn2)CC1	FBA Mtb inh 93 | Mtb FBA inh conf 143 | GDH-TPI counter-2 129
Cc1cccc(N2CCc3c2nc2ccccc2c3N)c1	FBA Mtb inh 69.7! | Mtb FBA inh conf 52.0 | GDH-TPI counter-2 37.2
Cc1ccc2nc(N3CCN(C(=O)CCCC(=O)O)CC3)nc(-c3ccccc3)c2c1	FBA Mtb inh 32 (no result: BioA inh) | Mtb FBA inh conf 73 | GDH-TPI counter-2 38
COc1ccc(-c2c(-c3cc(OC)cc(OC)c3)n(C)c3ccc(-c4ccc(OC)c(F)c4)cc23)cc1	none
O=C(c1ccc2c3c(cccc13)CC2)C1CCCN(CC2CC2)C1 (stereo unspecified)	FBA Mtb inh 33 | Mtb FBA inh conf inactive | GDH-TPI counter-2 inactive
C[C@@H]1CN([C@@H](C)CO)C(=O)Cc2cc(NS(=O)(=O)c3ccc(F)cc3)ccc2O[C@@H]1CN(C)C	none (no result: GDH-TPI counter-1, FBA Mtb inh, BH1578 lux ind)
COCC(=O)N1[C@@H](CO)[C@H](c2ccccc2)[C@@H]1CNC(=O)c1ccccn1	none (no result: GDH-TPI counter-1, FBA Mtb inh, BH1578 lux ind)
CC(C)CCNc1nc2c(cc1C#N)COC(C)(C)C2	FBA Mtb inh 64 | Mtb FBA inh conf 192 | GDH-TPI counter-2 159
C=CCN1C(=O)[C@@]2(O[C@@H](CCn3cc([C@H](O)c4ccccc4)nn3)[C@H]([Si](C)(C)c3ccc(OC)cc3)[C@H]2C)c2cc(N3C(=O)c4cccc5cccc3c45)ccc21	none (no result: GDH-TPI counter-1, FBA Mtb inh, BH1578 lux ind)
Cc1coc2c1c(C)cc1oc(=O)c(CC(=O)N[C@@H](CC(C)C)C(=O)O)c(C)c12	FBA Mtb inh 79.0 | Mtb FBA inh conf 177.0 | GDH-TPI counter-2 141.2
Cc1ncc(C(=O)O)c(C(=O)O)c1N	FBA Mtb inh 33.5 | Mtb FBA inh conf inactive | GDH-TPI counter-2 15.2
Cc1ccc2cc(-c3noc(C4CCCO4)n3)c(=O)[nH]c2c1 (stereo unspecified)	FBA Mtb inh 37.0 | Mtb FBA inh conf 42.0 | GDH-TPI counter-2 45.5
BrC(=C\c1ccccc1)/C=N/N1CCN(Cc2ccccc2)CC1	none (no result: BioA inh)
Cc1ccccc1S(=O)(=O)N1CC[C@H]2[C@H](CO)Nc3ccc(-c4ccc(C#N)cc4)cc3[C@H]21	none (no result: GDH-TPI counter-1, FBA Mtb inh, BH1578 lux ind)
O=C(C[C@@H]1CC[C@H](NC(=O)Nc2ccccc2F)[C@@H](CO)O1)NCc1ccc(Cl)cc1	none (no result: GDH-TPI counter-1, FBA Mtb inh, BH1578 lux ind)
CCOC(=O)c1cc2c3ccccc3n(CC)c2nc1N	FBA Mtb inh 36.5 (no result: BioA inh) | Mtb FBA inh conf active | GDH-TPI counter-2 active
COCCNC(=O)c1c(NC(=O)c2ccco2)n(Cc2ccccc2)c2nc3ccccc3nc12	FBA Mtb inh 74.8 (no result: BH1578 lux ind) | Mtb FBA inh conf 64.6 | GDH-TPI counter-2 64.8
O=C(O)COc1ccc(-c2nc(-c3ccccc3)c(-c3ccccc3)[nH]2)cc1	FBA Mtb inh 97.8 | Mtb FBA inh conf 85.9 | GDH-TPI counter-2 73.2
CCOC(=O)COc1ccc(C2CC(C)=NN2c2ccccc2)cc1 (stereo unspecified)	none
CC(=O)c1[nH]c(C)c(C(=O)N2CCCC(Nc3ccc(C(C)C)cc3)C2)c1C (stereo unspecified)	none
CN(C)c1ccc(/C=N/n2c(-c3cccnc3)n[nH]c2=S)cc1	none (no result: BioA inh)
CO[C@H]1CN(C)C(=O)c2ccc(NC(=O)C3CCC3)cc2OC[C@@H](C)N(Cc2ccc(F)cc2)C[C@H]1C	none (no result: GDH-TPI counter-1, FBA Mtb inh, BH1578 lux ind)
CCCCN(C)CCNC(=O)c1cc2c(-c3ccccc3F)nn(C)c2s1	FBA Mtb inh 46 | Mtb FBA inh conf 38 | GDH-TPI counter-2 32
COc1cc2c3nnc(-c4ccc(F)cc4)c-3cn(Cc3cccc(C)c3)c2cc1OC	none (no result: BH1578 lux ind)
CCOc1c2ccc(C(=O)NCc3ccc(C(F)(F)F)cc3C(F)(F)F)cc2nn1C	FBA Mtb inh 59.8 | Mtb FBA inh conf 127.5 | GDH-TPI counter-2 104.0
COC(=O)c1ccc2cc(C)cc(C)c2n1	FBA Mtb inh 58.8 (no result: GDH-TPI counter-1, BH1578 lux ind) | Mtb FBA inh conf inactive | GDH-TPI counter-2 14.7
COCCCNC(=O)c1cc2c(-c3ccc(Cl)cc3)nn(C)c2s1	FBA Mtb inh 74 | Mtb FBA inh conf 77 | GDH-TPI counter-2 73
CC(=O)N1CC[C@@H]2[C@H]1c1cc(C#Cc3cccnc3)ccc1N[C@@H]2CO	none (no result: GDH-TPI counter-1, FBA Mtb inh, BH1578 lux ind)
O=C(NCc1cccnc1)c1ccc(Cl)c(Cl)c1	none
Cn1nc(-c2ccc(Cl)cc2)c2cc(C(=O)NCCCN3CCCC3)sc21	FBA Mtb inh 35 | Mtb FBA inh conf 81 | GDH-TPI counter-2 71
CNC(=O)c1cc2c(-c3ccccc3)nn(C)c2s1	FBA Mtb inh 73 | Mtb FBA inh conf 102 | GDH-TPI counter-2 80
CCCN(CC(=O)Nc1ccc(Cl)cc1Cl)C(=O)/C=C/c1cc(OC)ccc1OC	FBA Mtb inh 28 | Mtb FBA inh conf inactive | GDH-TPI counter-2 inactive
COc1ccc(CCNc2cc(C)nc3c(-c4ccc(Cl)cc4)cnn23)cc1OC	FBA Mtb inh 34 | Mtb FBA inh conf 42 | GDH-TPI counter-2 34
NC(=O)c1nsc(C(=O)N(c2cccc(F)c2)C(C(=O)NCC2CCCO2)c2cccs2)c1N (stereo unspecified)	FBA Mtb inh 34 (no result: BioA inh) | Mtb FBA inh conf 86 | GDH-TPI counter-2 76
CC1(C)CC(=O)C=C(NCC(=O)O)C1	none
O=C(C[C@@H]1CC[C@H]2[C@@H](COC[C@H](O)CN2C(=O)Nc2ccc(Cl)cc2)O1)NCCc1ccncc1	none (no result: GDH-TPI counter-1, FBA Mtb inh, BH1578 lux ind)
N#Cc1c(-c2ccco2)cc(-c2ccccc2)[nH]c1=O	FBA Mtb inh 78 (no result: BioA inh) | Mtb FBA inh conf 80 | GDH-TPI counter-2 68
C[C@H](CO)N1C[C@H](C)[C@H](CN(C)C(=O)Cc2ccccc2)OCCCC[C@H](C)Oc2ccc(NS(=O)(=O)c3cn(C)cn3)cc2C1=O	none (no result: GDH-TPI counter-1, FBA Mtb inh, BH1578 lux ind)
C[C@H](O)[C@@H]1C(=O)N2CCc3c([nH]c4ccccc34)[C@@H]2C[C@@H]1N(C)C(=O)Nc1cc(Cl)cc(Cl)c1	FBA Mtb inh 30 | Mtb FBA inh conf active | GDH-TPI counter-2 active
COCCn1cc(C(=O)NCCCOC(C)C)c2c3ccccc3n(C)c2c1=O	FBA Mtb inh 30.0 | Mtb FBA inh conf 128.0 | GDH-TPI counter-2 112.0
O=c1nc(-c2ccccc2Cl)c2cc(F)ccc2[nH]1	FBA Mtb inh 53.1 | Mtb FBA inh conf 52.6 | GDH-TPI counter-2 46.2
Cc1c(CC(=O)O)c(=O)oc2cc3occ(-c4ccccc4)c3cc12	none
CC[C@@H](C)[C@H](NC(=O)CNC(=O)Cc1c(C)c2c(cc(C)c3c(C)coc32)oc1=O)C(=O)O	FBA Mtb inh 82.5 | Mtb FBA inh conf 50.0 | GDH-TPI counter-2 34.7
CN1C(=O)c2cc(NC(=O)C3CCOCC3)ccc2OC[C@H]2O[C@H](CC(=O)NCc3ccc4c(c3)OCO4)CC[C@H]21	none (no result: GDH-TPI counter-1, FBA Mtb inh, BH1578 lux ind)
CCCn1c(=N)c(S(=O)(=O)c2ccccc2)cc2c(=O)n3ccccc3nc21	none (no result: BioA inh)
CCOP(=O)(OCC)C(NCc1ccccc1)c1ccc(Br)cc1 (stereo unspecified)	none
Cc1c(CCC(=O)O)c(=O)oc2cc(OCc3cccc(Cl)c3)ccc12	FBA Mtb inh 90.9 | Mtb FBA inh conf 114.9 | GDH-TPI counter-2 109.5
